Experimental findings from PubChem BioAssay are described below.

The nature of test [1]: inhibitors of TNFa-induced NFkB p65 translocation, primary screen, imaging, HUVEC, MLSMR starter and 10KST1 sets (AID 438;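 active = inhibition above 20% together with a positive visual image hit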;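 also: compound added about 3h40 before a 20 min TNFalpha stimulation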;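 as to inhibition: signal is the nuclear over cytoplasmic p65 intensity ratio per well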). To be noted: HUVEC TNFa-induced p65 nuclear translocation; cell count: measured here: nuclei count (cytotoxicity indicator), at 2.08 µM; inhibition: at 2 µM, stronger effect = higher value, 0% TNFa-plus-vehicle, 100% no-TNFa wells.
Test [2] in a line: reduction of polyQ htt aggregates in cells – imaging, exon1htt(103Q)mCFP cells, high-content imaging, primary screen (AID 483;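 active = visual image review flags a hit and inhibition of aggregation exceeds 20%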;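 also: compound exposure lasted 3 days before fixation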;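 as to nuclei count: percent of the per-plate median nuclei count of sample wells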). As to conditions: exon1htt(103Q)mCFP cell line, aggregate imaging, at 2 µM; inhibition of aggregation: stronger effect = higher value; nuclei count: measured here: cell count, toxicity.
Test [3] can be described thus: endothelial E-selectin expression blockers – imaging, HUVEC, immunofluorescence, MLSMR starter and 10KST1 sets, primary screen (AID 487;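 active = visually confirmed hit in the image check and inhibition above 20%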;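 as to inhibition: signal is fraction of cell area covered by stained E-selectin grains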;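 as to nuclei count: 100% = median nuclei count of all wells on the same plate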). To be noted: HUVEC TNFalpha-induced E-selectin immunofluorescence imaging, at 2 µM; inhibition: stronger effect = higher value; nuclei count: measured here: cell number, toxicity.
Test [4] can be described thus: Primary imaging screen for DUSP6 inhibitors that restore phospho-Erk in transfected HeLa cells, chemical complementation (AID 609;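 active = compounds giving at least 50% inhibition in the cell-based MKP-3 phosphatase rescue imaging test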;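 as to inhibition: phospho-Erk level distribution per well compared with pooled transfected vehicle control wells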). To be noted: HeLa MKP-3 transfected, phospho-Erk imaging KS statistic, at 10 µM, cells stimulated with TPA for 15 min.
Test [5] has as its target Dual specificity protein phosphatase 6 (Homo sapiens) (UniProt Q16828). The description is as above. As to conditions: HeLa MKP-3 transfected, phospho-Erk imaging KS statistic; at 10 µM; stronger effect = higher value; cells stimulated with TPA for 15 min.
Test [6] has as its target Voltage-gated potassium channel subunit beta-2 (Rattus norvegicus) (UniProt P62483). Description: inhibitors of rat Kvbeta2 reductase activity – biochemical, NADPH fluorescence, primary screen (AID 622;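 active = fluorescence slope higher than the sample average by over 3 SD, cut at about -0.22 in these data, passing the limit was not always enough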;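 also: slope of raw intensity against log time taken from 70 to 1610 s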). To be noted: recombinant KvBeta, 4-cyanobenzaldehyde reduction, at 10 µM, stronger effect = higher value.
Test [7] shares this target. The test can be described thus: enhancers of rat Kvbeta2 NADPH turnover – biochemical, NADPH fluorescence, primary screen (AID 623;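 active = NADPH fluorescence slope more negative than the mean of all samples by about 3 SD, 99.7% confidence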;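 also: fluorescence intensity change per second fitted from 20 to 320 s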). To be noted: Recombinant KvBeta, NADPH fluorescence decrease slope, 10 min; at 10 µM; stronger effect = lower value.
In test [8] the target is Alpha-2C adrenergic receptor (Homo sapiens) (UniProt P18825). The test can be described thus: compounds altering alpha2C-coupled GIRK flux – cell-based, HEK293 alpha2C/GIRK1/2, thallium flux, primary screen (AID 624;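 active = fluorescence slope after compound addition differing from the mean of all screened samples at 99.7% confidence, in either direction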;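 also: slope of fluorescence ratio to pre-addition baseline per second over 15 to 24 s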). As to conditions: thallium flux BTC fluorescence, at 10 µM, actives lie on both sides.
Alpha-2C adrenergic receptor (Homo sapiens), sequence (P18825 whole entry, looked up): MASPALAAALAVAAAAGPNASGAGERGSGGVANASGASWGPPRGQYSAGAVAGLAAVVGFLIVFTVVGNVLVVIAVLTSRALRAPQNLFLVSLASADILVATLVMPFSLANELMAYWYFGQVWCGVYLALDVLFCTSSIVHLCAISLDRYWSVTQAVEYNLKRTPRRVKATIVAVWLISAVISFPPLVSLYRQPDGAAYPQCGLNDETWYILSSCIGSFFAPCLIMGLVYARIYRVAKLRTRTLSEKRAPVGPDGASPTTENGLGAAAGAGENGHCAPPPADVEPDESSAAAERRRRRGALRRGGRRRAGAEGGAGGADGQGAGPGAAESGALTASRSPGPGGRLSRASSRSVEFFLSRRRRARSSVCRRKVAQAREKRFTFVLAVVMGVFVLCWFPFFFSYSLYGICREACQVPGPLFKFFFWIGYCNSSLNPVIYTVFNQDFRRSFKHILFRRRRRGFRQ
A short description of test [9]: loss of swimming-algae plug formation – whole organism, Chlamydomonas reinhardtii, WT vs cilia-less mutant, absorbance, 96-well, primary screen (AID 463189).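 Also: 0% = wild type cc124 cells in DMSO and 100% = ciliumless bld1 mutant cells.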 To be noted: Chlamydomonas reinhardtii gravitaxis, OD600 absorbance, 2 days; at 10 µM; stronger effect = higher value.
Test [10] can be described thus: blockers of RIG-like receptor reporter activation – cell-based, Sendai virus stimulus, luciferase, 10K MLSCN set, TLR/RLR signaling modifier project, primary screen (AID 602276;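 active = inhibition at or above 50% at 10 µM; inactive = inhibition below 50%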;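 also: firefly luciferase from ISG56 promoter only with Renilla not read in this screen; 0% = Sendai virus plus DMSO and 100% = medium plus DMSO without virus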). To be noted: HEK293 RL24 IRF3 luciferase reporter, at 10 µM, stronger effect = higher value. (A reporter such as luciferase makes a cellular process visible.)
Test [11] is described as follows: TLR3 IRF3 reporter activation blockers – cell-based, poly I:C stimulus, luciferase, 10K MLSCN set, primary screen (AID 602277;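 active = inhibition of the reporter signal at or above 50%; inactive = inhibition below 50%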). To be noted: HEK293-TLR3 RL24 IRF3 luciferase reporter, at 10 µM, stronger effect = higher value.
In test [12] the target is Muscarinic acetylcholine receptor M4 (Homo sapiens) (UniProt P08173). The test can be described thus: M4-linked GIRK flux change, two-sided – cell-based, HEK293 M4/GIRK, thallium flux, BTC-AM, M4 allosteric agonist project, primary screen (AID 625;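 active = fluorescence slope after compound addition differing from the mean of all tested samples at 99.7% confidence, mostly higher but some lower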;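 also: thallium influx through GIRK channels coupled to M4 in HEK293 cells with BTC-AM dye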). As to conditions: at 10 µM, actives lie on both sides.
Muscarinic acetylcholine receptor M4 (Homo sapiens), sequence (P08173 whole entry, looked up): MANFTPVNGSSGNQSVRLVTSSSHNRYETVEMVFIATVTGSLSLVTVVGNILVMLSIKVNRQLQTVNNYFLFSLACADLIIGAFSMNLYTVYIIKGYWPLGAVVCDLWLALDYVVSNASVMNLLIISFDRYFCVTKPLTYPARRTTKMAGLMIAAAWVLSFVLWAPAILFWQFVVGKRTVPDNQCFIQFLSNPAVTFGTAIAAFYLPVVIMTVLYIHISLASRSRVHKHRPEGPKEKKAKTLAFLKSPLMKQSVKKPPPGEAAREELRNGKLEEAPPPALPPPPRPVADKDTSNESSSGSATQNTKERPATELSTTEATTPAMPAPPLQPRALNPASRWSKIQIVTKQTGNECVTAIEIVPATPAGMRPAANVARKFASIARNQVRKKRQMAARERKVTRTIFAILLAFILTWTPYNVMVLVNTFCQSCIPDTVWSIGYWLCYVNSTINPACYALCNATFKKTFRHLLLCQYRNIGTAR
Test [13] can be described thus: inhibitors of larval lipid processing in zebrafish, primary screen, whole organism, PED6 fluorescence, gall bladder and intestine (AID 686;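 active = a full or partial loss of lipid-probe fluorescence in the fish gall bladder, intestine or both, judged by eye; inactive = no fluorescence loss, or compound toxic to the fish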;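 also: larvae 5 to 7 days old with five fish per well; signal comes from phospholipase A2 cleavage of quenched PED6 carried via bile; overnight exposure to compound and PED6 before scoring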). As to conditions: Zebrafish larvae PED6 lipid processing, fluorescence scoring; screened at 20 µM (by protocol).
[14] abbreviates: measured here: cell density z-score.
The mark [15] stands for this setting: measured here: nuclear c-Myc green intensity z-score.
The mark [16] stands for this setting: measured here: nuclear pErk red intensity z-score, stronger effect = higher value.

“And” between values parts separate entries of the source, which are not always exact repeats. Identical values can stand only once. The source made the active and inactive calls.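 The calls were made as follows, unless noted: active = inhibition at or above 50% relative to wild type and mutant plate controls; inactive = inhibition below 50%.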

Voltage-gated potassium channel subunit beta-2 (Rattus norvegicus), sequence (P62483 whole entry, looked up): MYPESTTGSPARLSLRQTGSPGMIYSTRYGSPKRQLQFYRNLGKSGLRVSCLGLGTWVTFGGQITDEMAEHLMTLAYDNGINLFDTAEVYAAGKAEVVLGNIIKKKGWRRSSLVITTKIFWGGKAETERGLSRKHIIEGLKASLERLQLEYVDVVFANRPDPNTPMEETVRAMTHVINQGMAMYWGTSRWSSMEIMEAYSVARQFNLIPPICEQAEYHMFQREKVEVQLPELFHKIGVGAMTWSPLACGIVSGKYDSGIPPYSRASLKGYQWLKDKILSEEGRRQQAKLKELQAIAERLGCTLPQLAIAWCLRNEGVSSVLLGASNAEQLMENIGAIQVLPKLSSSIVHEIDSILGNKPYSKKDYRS
Dual specificity protein phosphatase 6 (Homo sapiens), sequence (Q16828 whole entry, looked up): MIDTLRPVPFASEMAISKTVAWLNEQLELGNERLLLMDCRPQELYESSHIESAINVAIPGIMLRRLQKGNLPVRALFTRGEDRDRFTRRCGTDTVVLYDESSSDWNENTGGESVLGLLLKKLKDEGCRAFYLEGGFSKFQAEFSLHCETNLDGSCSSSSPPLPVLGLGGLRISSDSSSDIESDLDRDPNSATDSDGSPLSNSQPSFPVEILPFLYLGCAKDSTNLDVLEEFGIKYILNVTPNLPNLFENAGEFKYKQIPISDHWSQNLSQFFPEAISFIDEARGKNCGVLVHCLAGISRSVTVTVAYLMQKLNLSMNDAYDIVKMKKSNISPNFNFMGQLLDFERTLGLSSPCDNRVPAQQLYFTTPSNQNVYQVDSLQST

`Cc1cc(=O)oc2c(CN3CCN(C)CC3)c(O)c(Cl)cc12`: in test [1], the cell count was found to be 494. Moreover, the inhibition (as a rule, the relative decrease from the control value, in per cent) is -13.9% (inactive) in [1]; -17.2% (inactive) in [3]; 1.48% (inactive) in test [5]; -9.73% (inactive) in test [9]; 14.9% (inactive) in [10]; 17.6% (inactive) in test [11]. The inhibition of aggregation in [2] is 0.1% (inactive). Also, the nuclei count was found to be 101% in [2] and 105% in [3]. Moreover, the results for the z-score in test [4] (setting [14]), in [4] (setting [15]) and in test [4] (setting [16]) were -0.81, -0.0591 and -0.654, respectively. Moreover, in test [6], the fluorescence slope is -0.0297 (active). The NADPH fluorescence slope in [7] was 2e-05 (inactive). In addition, the slope in [8] is 0.00763 (inactive).

On to `CCOc1ccc2nc(SCC(=O)Nc3ncccn3)[nH]c2c1`, for which, in [1], the cell count was found to be 478. Besides, the inhibition is -3.6% (inactive) in [1]; -10.6% (inactive) in test [3]; 1.98% (inactive) in [5]; 10.6% (inactive) in [9]; -10.6% (inactive) in test [10]; 99.1% (active) in test [11]. Further, the inhibition of aggregation in test [2] was -10.2% (inactive). Moreover, the nuclei count in [2] is 111%; in test [3], 138%. Moreover, the values for the z-score in [4] (setting [14]), in test [4] (setting [15]) and in test [4] (setting [16]) were -1.13, -0.409 and 1.4, respectively. Further, the fluorescence slope in test [6] was -0.358 (inactive); in test [12] it was 0.00652 (inactive). Also, the NADPH fluorescence slope in test [7] was -4.6e-05 (inactive). Moreover, in test [8], the slope was 0.00651 (inactive). In addition, in [13], the compound was classed as inactive.

For `CC(C)OC(=O)C(C)(C)Oc1ccc(C(=O)c2ccc(Cl)cc2)cc1`, the cell count in test [1] was found to be 484. The inhibition in [1] was -9% (inactive); in test [3], -10.1% (inactive); in [5] it was -8.38% (inactive); in test [9], -3.15% (inactive) and 23.4% (inactive); in test [10], -6.93% (inactive); in test [11] it was 18.9% (inactive). Moreover, the inhibition of aggregation in test [2] is 28.8% (inactive). The nuclei count is 89.5% in test [2] and 97.2% in test [3]. The z-score in test [4] (setting [14]) is 0.497; in [4] (setting [15]) it was -1.12; in [4] (setting [16]), 0.95. The fluorescence slope in [6] is -0.446 (inactive). Also, the NADPH fluorescence slope in test [7] is 1.6e-05 (inactive). For the same compound, the slope in test [8] was 0.00465 (inactive).

Consider `CCCCOc1ccc(CC(=O)NO)cc1`, for which the cell count in test [1] is 619. For the same compound, the inhibition in [1] was -10.2% (inactive); in test [3] it was -41.8% (inactive); in [5], -0.493% (inactive); in [9] it was 7.46% (inactive); in test [10], 13.6% (inactive); in test [11] it was 31.2% (inactive). Also, the inhibition of aggregation in [2] is -11.8% (inactive). Moreover, the nuclei count in test [2] came to 91%; in test [3], 111%. The z-score is -0.368 in [4] (setting [14]), -0.467 in test [4] (setting [15]) and -0.347 in test [4] (setting [16]). The fluorescence slope in test [6] is -0.547 (inactive). The NADPH fluorescence slope in test [7] was -4.3e-05 (inactive). The slope in [8] was 0.00497 (inactive).

Turning to `CCCn1c(=O)c2[nH]c(C3CCCC3)nc2n(CCC)c1=O`, in [1], the cell count worked out at 503. The inhibition in test [1] is -3.1% (inactive); in test [3], -83.5% (inactive); in test [5], 3.59% (inactive); in [9], 4.71% (inactive) and -9.34% (inactive); in [10] it was 14.1% (inactive); in test [11], 38.5% (inactive). In [2], the inhibition of aggregation was 26% (inactive). For the same compound, the nuclei count in [2] stood at 92.4%; in [3] it was 117%. In addition, the z-score was 0.276 in test [4] (setting [14]), -0.431 in [4] (setting [15]) and -1.23 in [4] (setting [16]). In addition, the fluorescence slope in test [6] is -0.432 (inactive). In test [7], the NADPH fluorescence slope was -7.8e-05 (inactive). In addition, in [8], the slope was 0.00398 (inactive).

Turning to `CCO/C([O-])=N/c1c[n+](N2CCOCC2)no1`, the cell count in [1] turned out to be 669. In addition, the inhibition in test [1] is 9.9% (inactive); in test [3] it was -28.6% (inactive); in test [5], 16.8% (inactive); in test [9], 2.9% (inactive) and 18.7% (inactive); in test [10], -10.8% (inactive); in test [11] it was -12.7% (inactive). Further, in test [2], the inhibition of aggregation is -18.2% (inactive). The nuclei count in test [2] was 97.5%; in test [3], 122%. In addition, the z-score in [4] (setting [14]) is -0.87; in test [4] (setting [15]), -0.27; in test [4] (setting [16]) it was -1.04. Also, the fluorescence slope in [6] was -0.482 (inactive). Also, the NADPH fluorescence slope in test [7] is -6e-05 (inactive). The slope in test [8] is 0.00537 (inactive).

On to `CCOc1ccc(S(=O)(=O)N(C)C)cc1-c1nc2c(C(C)(C)C)nn(C)c2c(=O)[nH]1`, for which the cell count in test [1] worked out at 411. The inhibition in [1] was 20.9% (active); in test [3] it was 27.5% (inactive); in [5], 17.3% (inactive); in test [9], 19.7% (inactive); in test [10] it was -1.7% (inactive); in [11], -7.19% (inactive). Moreover, the inhibition of aggregation in [2] was -22.3% (inactive). For the same compound, the nuclei count in test [2] stood at 107%; in test [3] it was 115%. Moreover, the z-score in test [4] (setting [14]) was 1.1; in test [4] (setting [15]), 0.134; in test [4] (setting [16]) it was -1.43. For the same compound, the fluorescence slope in test [6] was -0.477 (inactive); in [12], 0.00621 (inactive). Besides, in [7], the NADPH fluorescence slope is -0.000115 (inactive). In [8], the slope is 0.00418 (inactive). Moreover, in [13], the outcome was inactive.
